Consider 14 molecules from PubChem BioAssay (NCATS).

A short description of assay [1]: qHTS of pediatric cancer cell lines to identify multiple opportunities for drug repurposing: Confirmatory screen for SJ-GBM2 cells (AID 1347116). Further: potency means the concentration at half of the fitted maximal effect; nearly all actives have a fitted effect of over 60% in size. The gist of the method: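 Viability measured as metabolically active cells via CellTiter-Glo luminescence following 48 hours of compound exposure, 11-point dilutions in confirmatory testing. 500-1,000 cells/well plated 5 hours before dosing; controls were DMSO and 2.3 µM bortezomib.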

Assay [2] in a line: qHTS of pediatric cancer cell lines to identify multiple opportunities for drug repurposing: Confirmatory screen for BT-37 cells (AID 1347117). Further: potency means the concentration at half of the fitted maximal effect; nearly all actives have a fitted effect of over 55% in size. In outline:
(§1)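 Cells (500-1,000/well) in growth media were settled 5 h at 37 degrees C, then given compounds for 48 h. Viability was read as CellTiter-Glo luminescence. Primary runs used MIPE at 11 points (0.78 nM-46 µM) and NPC at 8 points (0.59 nM-46 µM); follow-ups used 11 points.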

A short description of assay [3]: qHTS of pediatric cancer cell lines to identify multiple opportunities for drug repurposing: Confirmatory screen for TC32 cells (AID 1347118).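 Further: potency means the concentration at half of the fitted maximal effect; cells exposed to compound for 48 h before the read; nearly all actives have a fitted effect of over 65% in size.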 In outline:
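TC32 cells, 500-1,000/well in growth medium, compound-treated 48 h at 37 °C; viability from CellTiter-Glo luminescence. Primary screen: MIPE 11-point (0.78 nM–46 µM final), NPC 8-point (0.59 nM–46 µM final); confirmatory at 11-point dilutions.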
A general note: In qHTS, concentration-response curves come from the screen itself.

Assay [4] is described as follows: qHTS of pediatric cancer cell lines to identify multiple opportunities for drug repurposing: Confirmatory screen for MG 63 (6-TG R) cells (AID 1347119). Further: nearly all actives have a fitted effect of over 55% in size. Further: potency means the concentration at half of the fitted maximal effect. In outline:
as §1

Assay [5] can be described thus: qHTS of pediatric cancer cell lines to identify multiple opportunities for drug repurposing: Confirmatory screen for control Hh wild type fibroblast cells (AID 1347121). Further: nearly all actives have a fitted effect of over 70% in size. Further: potency means the concentration at half of the fitted maximal effect. The gist of the method:
as §1

Assay [6] can be described thus: qHTS of pediatric cancer cell lines to identify multiple opportunities for drug repurposing: Confirmatory screen for U-2 OS cells (AID 1347122). Further: nearly all actives have a fitted effect of over 65% in size. Further: potency means the concentration at half of the fitted maximal effect. In outline: as §1
Assay [7] in a line: qHTS of pediatric cancer cell lines to identify multiple opportunities for drug repurposing: Confirmatory screen for Rh41 cells (AID 1347123).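 Further: potency means the concentration at half of the fitted maximal effect; 48 h compound exposure; nearly all actives have a fitted effect of over 60% in size.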 The gist of the method:
as §1

A short description of assay [8]: qHTS of pediatric cancer cell lines to identify multiple opportunities for drug repurposing: Confirmatory screen for Saos-2 cells (AID 1347127). Further: potency means the concentration at half of the fitted maximal effect; nearly all actives have a fitted effect of over 60% in size. The gist of the method:
as §1

Assay [9] can be described thus: qHTS of pediatric cancer cell lines to identify multiple opportunities for drug repurposing: Confirmatory screen for OHS-50 cells (AID 1347128).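 Further: potency means the concentration at half of the fitted maximal effect; compound exposure lasted 48 h at 37 degrees C; nearly all actives have a fitted effect of over 55% in size.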 The gist of the method:
as §1

Assay [10] in a line: qHTS of pediatric cancer cell lines to identify multiple opportunities for drug repurposing: Confirmatory screen for SK-N-SH cells (AID 1347129).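 Further: cells exposed to compound for 48 h before viability read; nearly all actives have a fitted effect of over 60% in size.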 Further: potency means the concentration at half of the fitted maximal effect. The gist of the method: as §1
For assay [11], the system named is Zika virus NS2B-NS3 protease. Briefly: Primary screen GU AMC qHTS for Zika virus inhibitors (AID 1347154). Further: nearly all actives have a fitted effect of over 70% in size. The gist of the method: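 Unlinked Zika NS2B hydrophilic domain/NS3 protease domain noncovalent complex (25 nM final) in 10 mM Tris-HCl pH 8.0, 0.01% Tween 20, with AMC peptide substrate. Fluorescence (ex 340, em 450 nm) change over 15 min, room temperature; percent inhibition fitted to 4-parameter Hill equation.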

Assay [12] can be described thus: qHTS of pediatric cancer cell lines to identify multiple opportunities for drug repurposing: Confirmatory screen for RD cells (AID 1347124).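 Further: potency means the concentration at half of the fitted maximal effect; cells exposed to compound for 48 h before viability readout; nearly all actives have a fitted effect of over 65% in size.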 In outline:
as §1

Assay [13] can be described thus: qHTS of pediatric cancer cell lines to identify multiple opportunities for drug repurposing: Confirmatory screen for Rh30 cells (AID 1347126). Further: nearly all actives have a fitted effect of over 55% in size. Further: potency means the concentration at half of the fitted maximal effect. In outline: as §1
The nature of assay [14]: qHTS of pediatric cancer cell lines to identify multiple opportunities for drug repurposing: Confirmatory screen for Rh18 cells (AID 1347125). Further: nearly all actives have a fitted effect of over 55% in size. Further: potency means the concentration at half of the fitted maximal effect. In outline: as §1
Assay [15] is described as follows: qHTS of pediatric cancer cell lines to identify multiple opportunities for drug repurposing: Confirmatory screen for NB-EBc1 cells (AID 1347115).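 Further: potency means the concentration at half of the fitted maximal effect; cells exposed to compound for 48 h before the viability read; nearly all actives have a fitted effect of over 45% in size.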 In outline:
as §1

Assay [16] concerns Zika virus NS2B-NS3 protease (unlinked complex). The assay can be described thus: Confirmatory screen GU AMC qHTS for Zika virus inhibitors (AID 1347153). Further: nearly all actives have a fitted effect of over 70% in size. The gist of the method:
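Unlinked NS2B-NS3 complex (25 nM) in 10 mM Tris-HCl pH 8.0, 0.01% Tween 20 preincubated 15 min with compound, then 10 microM Bz-Nle-KRR-AMC (Km 18.3 µM). Fluorescence change over 15 min, normalized, Hill-fitted.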

Inconclusive results are not listed. Active and inactive are the calls of the source. The call rests on the fitted dose curve; in most records, active means well fitted curve in the direction sought with a large enough effect; inconclusive means small, poorly fitted or top-dose-only effect, or another doubt; inactive means no such curve, though single readings can be large; an effect the other way counts as inactive or inconclusive.

For `Cc1ccc(C(N)=O)cc1Nc1nccc(-c2cn(C(C)C)c3cnccc23)n1`, the Potency was 21.4 µM (active) in [1]; 6.76 µM (active) in assay [2]; 7.59 µM (active) in assay [3]; 15.1 µM (active) in assay [6]; 13500 nM (active) in assay [7]; 21.4 µM (active) in assay [8]. Moreover, the Potency was 12 µM (active) in assay [9] and 6.79 µM (active) in assay [10]. The Potency result in [4], in [5] and in assay [11] was “inactive” each time.

For the molecule `O=C(NC1CCNCC1)c1[nH]ncc1NC(=O)c1c(Cl)cccc1Cl`, the Potency in [1] is 1.31 µM (active); in assay [2], 2.4 µM (active); in [3], 2.4 µM (active); in [6] it was 1.85 µM (active); in [7], 1170 nM (active); in assay [12], 737 nM (active). Moreover, the Potency in [13] is 465 nM (active); in assay [8] it was 2.69 µM (active); in assay [9], 2.4 µM (active); in [10], 1.05 µM (active). The Potency entry in [5] and in [11] was “inactive” throughout.

`CC(C)c1cnn2c(NCc3ccccc3)cc(N[C@@H](CO)[C@H](O)CO)nc12`: the Potency is 0.369 µM (active) in assay [2]; 827 nM (active) in assay [4]; 0.465 µM (active) in assay [6]; 737 nM (active) in assay [7]; 737 nM (active) in [12]; 0.585 µM (active) in assay [8]. Further, the Potency in [9] is 0.522 µM (active); in [10] it was 0.332 µM (active). Besides, the Potency result in assay [5] and in [11] was “inactive” in each case.

On to `Cc1nc(N)ncc1-c1nc(N2CCOCC2)c2sc(C(C)(C)O)cc2n1`, for which the Potency was 8.27 µM (active) in assay [2]; 2.33 µM (active) in assay [3]; 465 nM (active) in assay [4]; 1170 nM (active) in assay [12]; 1.65 µM (active) in [14]; 737 nM (active) in [13]. For the same molecule, the figures for the Potency in assay [8], in assay [9] and in assay [10] were 1.47 µM (active), 2.93 µM (active) and 1.48 µM (active), respectively. The Potency result in assay [11] was “inactive”.

`COc1cc2c(NC3CCN(C(C)C)CC3)nc(C3CCCCC3)nc2cc1OCCCN1CCCC1`: the values for the Potency in assay [2], in assay [3] and in assay [10] were 26.1 µM (active), 4.14 µM (active) and 7.43 µM (active), respectively. Also, the Potency entry in [5], in assay [6], in assay [13] and in assay [11] was “inactive” throughout.

As for `CCn1nnc2c(N3CCOCC3)nc(-c3ccc(NC(=O)Nc4ccc(C(=O)N5CCN(C)CC5)cc4)cc3)nc21`, the Potency in assay [1] was 0.737 µM (active); in assay [2], 0.329 µM (active); in assay [3], 0.293 µM (active); in assay [4], 293 nM (active); in assay [7], 522 nM (active); in [12], 414 nM (active). The Potency is 1.04 µM (active) in [14]; 928 nM (active) in [13]; 0.657 µM (active) in assay [8]; 1.17 µM (active) in assay [9]; 5.9 µM (active) in [10].

Regarding `CC(C)C[C@H](NC(=O)CNC(=O)c1cc(Cl)ccc1Cl)B(O)O`, the Potency in [1] is 0.185 µM (active); in assay [6], 0.928 µM (active); in [7], 165 nM (active); in assay [12] it was 465 nM (active); in [14], 0.369 µM (active); in assay [10], 0.418 µM (active). Besides, the Potency result in [11] is “inactive”.

Turning to `Cc1ccc(-c2ncn(-c3ccc(Nc4nccc(-c5cccc(N6CCOCC6)c5)n4)cc3)n2)cn1`, the Potency in [1] is 0.24 µM (active); in assay [2] it was 0.0851 µM (active); in assay [3], 0.135 µM (active); in assay [6], 0.24 µM (active); in assay [7], 151 nM (active); in [14], 0.107 µM (active). Further, the Potency is 120 nM (active) in [13], 0.107 µM (active) in assay [8], 0.537 µM (active) in assay [9] and 0.303 µM (active) in assay [10]. Moreover, the Potency entry in [5] and in [11] was “inactive” throughout.

`COC(=O)Nc1nc2ccc(C(=O)c3ccc(F)cc3)cc2[nH]1`: the Potency in assay [1] was 2.33 µM (active); in assay [2], 2.61 µM (active); in assay [3], 1.17 µM (active); in assay [4], 1470 nM (active); in [12], 2930 nM (active); in assay [8] it was 1.85 µM (active). The Potency in assay [9] is 2.61 µM (active). Besides, the Potency entry in assay [5], in assay [14], in assay [13], in [10] and in assay [11] was “inactive” throughout.

Take `C=CC(=O)Nc1cccc(Oc2nc(Nc3ccc(N4CCN(C)CC4)cc3)ncc2Cl)c1`: the Potency in assay [15] was 18.5 µM (active); in assay [3] it was 1.17 µM (active); in assay [4], 2930 nM (active); in assay [5], 20.8 µM (active); in assay [6], 2.61 µM (active); in [7] it was 2610 nM (active). For the same molecule, the Potency in assay [8] was 2.93 µM (active); in assay [9], 5.22 µM (active); in [10], 2.96 µM (active). The Potency entry in assay [11] was “inactive”.

On to `Cc1nc2cnc3ccc(C#Cc4cccnc4)cc3c2n1-c1ccc(C(C)(C)C#N)cc1`, for which the Potency is 6.76 µM (active) in [1]; 1.51 µM (active) in [2]; 2.14 µM (active) in [6]; 851 nM (active) in [7]; 12000 nM (active) in [12]; 1.91 µM (active) in assay [14]. Also, the Potency in assay [13] is 1350 nM (active); in assay [8] it was 5.37 µM (active); in [9] it was 3.39 µM (active); in assay [10] it was 2.15 µM (active). Moreover, the Potency entry in assay [11] is “inactive”.

Consider `CC(=O)Nc1nc(C)c(-c2ccc(Cl)c(S(=O)(=O)NCCO)c2)s1`, for which the Potency in assay [2] was 18.5 µM (active); in assay [3] it was 7.37 µM (active); in assay [4], 2330 nM (active); in assay [6] it was 14.7 µM (active); in assay [7] it was 5850 nM (active); in assay [14], 11.7 µM (active). In addition, the Potency in assay [13] is 14700 nM (active); in [8], 16.5 µM (active); in [9], 11.7 µM (active). For the same molecule, in assay [11], the Potency result is “inactive”.

Take `Cc1ccc(C(=O)Nc2cccc(C(F)(F)F)c2)cc1-c1ccc2nc(NCCN3CCOCC3)ncc2c1`: the Potency in [1] was 13.1 µM (active); in assay [2], 4.14 µM (active); in assay [6] it was 4.14 µM (active); in [7], 5850 nM (active); in [12], 7370 nM (active); in assay [14], 7.37 µM (active). In addition, the Potency is 5220 nM (active) in assay [13], 8.27 µM (active) in assay [8] and 8.27 µM (active) in [9]. The Potency entry in assay [10] and in assay [16] was “inactive” throughout.

On to `O=C(Nc1ncc(-c2cc(C(F)F)nn2-c2c(Cl)cccc2Cl)s1)C1CC1`, for which the Potency was 1.04 µM (active) in assay [2]; 0.369 µM (active) in assay [3]; 329 nM (active) in assay [4]; 1.04 µM (active) in assay [6]; 928 nM (active) in [7]; 13100 nM (active) in assay [13]. Further, the Potency in assay [8] was 0.465 µM (active).
